Compounds without any hit were thinned out: in the full panel of roughly 83,000, 20% have a hit.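 96-well plates, one dose, 48 hours. Percent growth reported; active if below 10.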 Unmarked numbers belong to inactive results. Active and inactive are the calls of the source.

This assay relates to M14 melanoma. The experiment in a line: NCI-60 one-dose screen, 48 h (100 = growth as untreated, 0 = no growth, -100 = all killed). The conditions noted are these: 10 µM unless noted. On the procedure: Growth inhibition of the M14 human tumor cell line is measured as a screen for anti-cancer activity. Cells are grown in 96 well plates and exposed to the test compound for 48 hours. Compounds are tested at a single concentration, which is 10^-5 M for most compounds. The reported endpoint is percent growth (GI% or GIPRCNT), where numbers from 0 - 100% represent growth inhibition, and numbers from -100% - 0 represent cell death. For example, a value of 40 represents 60% growth inhibition. A value of 0 means no net growth occurred over the course of the experiment. A value of -40 indicates 40% of cells at the beginning of the experiment died by the end of the experiment. A value of -100 means all cells are dead at the end of the experiment.
NCI-60 Human Tumor Cell Lines Screen was performed using the standard one-dose NCI protocol, which is described in more detail at https://dtp.cancer.gov/discovery_development/nci-60/default.htm.
Compounds with GIPRCNT values below 10 were considered active. Activity score was based on GIPRCNT using the following formula: […]
Score is 0 for GIPRCNT values of 100 or above, 50 for GIPRCNT values of 0, and 100 for GIPRCNT values of -100.
As for `COc1ccc(-c2nc(SCC(=O)Nc3nc(-c4ccccc4)cs3)[nH]c(=O)c2C#N)cc1`, the growth was 89.6%. As to `COc1cc(/C=C/C(=O)c2c(C)nc3ccccc3c2C)ccc1OCCCN1CCN(C(=O)c2ccco2)CC1`, the growth is 94.4%. For `COCN1CCC2N(COC)CCC3N(COC)CCC1N23` (stereo not given), the growth is 98%. For the compound `CCCCc1ccc(Nc2ccc(Nc3ccc(CCCC)cc3S(=O)(=O)O)c3c2C(=O)c2ccccc2C3=O)c(S(=O)(=O)O)c1`, the growth is 101%.

Consider `Cc1ccc2nc3ccccc3c(NCc3ccccc3)c2c1`, for which the growth was 45.6%. Turning to `CC1OC(O[C@H]2/C=C/C=C/C=C/C=C/C=C/C=C/C=C/[C@H](C)[C@@H](O)[C@@H](C)[C@H](C)OC(=O)CC(O)CC(O)CCC(O)C(O)CC(O)C[C@]3(O)C[C@H](O)C(C(=O)O)C(C2)O3)C(O)[C@H](N)C1O` (stereo not given in full), the growth is 16.3%. `Cc1c(O)cc(-c2cnc(N/N=C\c3ccc(Cl)cc3)s2)c(O)c1C`: the growth is 96.2%. The value for `c1cc2ccc3cc2cc1CNCCOCCNCc1ccc2ccc(cc2c1)CNCCOCCNC3` was 89.6%; that for `COc1ccc2oc3c(C)c4c(c(C)c3c2c1)C(=O)N(Cc1ccccc1)C4=O` was 92.9%.

For the compound `N#Cc1c(N)nc2c(C#N)c(NC(=O)c3ccccc3)nn2c1-c1ccccc1`, the growth is 87.3%. As to `NS(=O)(=O)c1cnccc1Oc1cccc2cccnc12`, the growth is 98.8%. `Fc1c[c-]c(-c2ccccn2)c(F)c1.[CH3-].[Pt+2].c1ccc(P(C[PH+](c2ccccc2)c2ccccc2)c2ccccc2)cc1`: the growth is -20% (active). `O=C(/C=C/c1ccc(Cl)nc1)c1ccc(Cl)cc1Cl`: the growth was 97.6%.

As to `N#Cc1c(-c2cccc(Cl)c2)cc(-c2cccc(Cl)c2)[nH]c1=O`, the growth is 57.9%. With `Nc1n[nH]c(-c2cc(Cl)ccc2O)c1-c1ccccc1`, the growth was 93.8%. As for `CN(C)CC1C(=O)O[C@H]2[C@H]1CC/C(COC(=O)c1cc3ccccc3[nH]1)=C\CC[C@@]1(C)O[C@@H]21` (stereo not given in full), the growth is -62.3% (active). For the compound `CC(=O)N1C(=S)NC(=O)C1Cn1c(-c2ccccc2)nc2ccccc21` (stereo not given), the growth was 103%.

As for `Cc1nn(-c2ccccc2)c2nc3c(c(-c4ccc(Cl)cc4)c12)CNC1(CCSCC1)N3`, the growth is 94.1%.

Consider `O=C(Nc1ccc(Cl)cc1)Nc1ccc(Cl)c(C(F)(F)F)c1`, for which the growth was 11.8%. For `Cc1ccc(-c2cc3c(cc2O)C2CCCCC2(N2CCOCC2)O3)cc1` (stereo not given), the growth is 92.5%. The value for `OC(COc1ccccc1Cl)COc1ccccc1Cl` was 93.2%. As for `O=[N+]([O-])c1ccc(-c2cc(-c3ccc(Nc4nc(Nc5ccc(Cl)cc5)nc(Nc5ccc(Cl)cc5)n4)cc3)no2)cc1`, the growth is 102%. For `Cn1c(I)c(C#C[Si](C)(C)C)c(=O)n(C(=O)c2ccccc2)c1=O`, the growth was -54.7% (active).

Turning to `Cc1cc(Cl)nc(NCc2cc(Nc3ccnc4cc(Cl)ccc34)ccc2F)n1`, the growth was 60.9%. For the compound `COc1ccc(C2C(c3nn[nH]n3)=C(N)Oc3c2ccc2ccccc32)cc1` (stereo not given), the growth was 58.4%.

Take `CCCCn1c(=O)c2c(nc3n2CCCN3CCc2ccc(OCC(=O)NCCN(CC)CC)cc2)n(CCCC)c1=O`: the growth was -79.2% (active).

For `O=C1/C(=C\c2cccnc2)SC(=S)N1CCc1ccc(O)cc1`, the growth was 60.2%. As to `COc1ccc(C(=O)COc2ccc(/C=C3\Oc4ccccc4C3=O)cc2)cc1`, the growth is 84.7%.

As for `COC1=CC(=O)C[C@@H](C)[C@]12Oc1c(Cl)c(OC)cc(OC)c1C2=O`, the growth was 66.3%. Take `NC1=NCc2nc3ccccc3c(=O)n2C1`: the growth was 102%. For the compound `COC(=O)CCC1=C(C)C2=NC1=CC1=NC(=CC3=NC(=Cc4[nH]c(/c(=C(/C)O)c4C)=C2)C(C(C)=O)=C3C)C(C)=C1CCC(=O)OC`, the growth was 108%. The value for `COc1ccc2nc(NNC(=O)c3cnccn3)c3cccn3c2c1` was -37.5% (active); that for `NC(=N\N=C/c1cccc([N+](=O)[O-])c1)/C(N)=N\N=C/c1cccc([N+](=O)[O-])c1` was 92.8%; that for `C=C1C(=O)O[C@H]2[C@H]1CC/C(COC(=O)C(=O)c1cn(C)c3ccc(OC)cc13)=C\CC[C@@]1(C)O[C@@H]21` was -77.3% (active).

Take `CN(c1ccccc1)c1ccc2c(c1)OCCC21CC1Nc1cnccc1C(=O)O` (stereo not given): the growth is 81.2%.

For `CC/C=C1/C(=O)C=C[C@@H]1C/C=C\CCCC(=O)O`, the growth is 77.5%. Regarding `N#Cc1nc2c(S(=O)(=O)c3ccc(Cl)cc3)c(N)n(Nc3cccc(Cl)c3)c2nc1C#N`, the growth is 79%.

As to `O=S(=O)(O)c1ccc(N/N=C/c2ccccc2Cl)cc1`, the growth was 99.9%. Take `COc1ccc(-c2ccc3c(c2)sc2nc(-c4ccc(F)cc4)cn23)cc1`: the growth is 98%.

In the case of `COc1ccc(-c2nc3c(N)c(CO)c(C)nc3o2)cc1`, the growth is 106%.

The values above are taken from PubChem BioAssay (NCI).
